These results are taken from PubChem BioAssay AID434955 (Southern Research Specialized Biocontainment Screening …, 2010).

The campaign covered roughly 330,000 compounds. About 880 (0.27%) were called active. Roughly 1% stayed inconclusive and do not appear here. The rule behind the calls is not given here. Not all results are given here.

The experiment is described as follows: beta-lactam sensitization of Mtb H37Rv, H37Rv (AID 434955).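 Note: growth measured after seven days incubation then overnight dye step; 0% = bacteria only wells and 100% = bacteria with antibiotic.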 The note with it: M. tuberculosis H37Rv growth with meropenem, percent inhibition, at 25 µM.
The mark [1] stands for this setting: measured here: primary screen without meropenem.

In general, inhibition refers to the relative decrease from the control value, in per cent.

For `C/C(=N/O)c1ccc(N2C(=O)C3C4C=CC(C3C2=O)C2C3C(=O)N(c5ccc(/C(C)=N/O)cc5)C(=O)C3C42)cc1` (centres undefined), the inhibition (stronger effect = higher value) was -4.77% (inactive) and the inhibition under setting [1] was -7.58%.
As to `Cc1ccc(S(=O)(=O)N(CC(O)CN2C(=O)NC(C)(C)C2=O)c2cccc([N+](=O)[O-])c2)cc1` (centres undefined), the inhibition runs as follows: (stronger effect = higher value) 16.4% (inactive); under setting [1], 4.68%.
In the case of `CC/S(CC1CC1(Cl)Cl)=N\S(=O)(=O)c1ccc(C)cc1` (centres undefined), the inhibition reads like this: (stronger effect = higher value) -10.6% (inactive); under setting [1], -11.9%.
For `CCOc1cc(NC(=O)CCl)c(OCC)cc1NC(C)=O`, the inhibition (stronger effect = higher value) was 90.5% (inactive) and the inhibition under setting [1] is 98.2%.
For `CC(C)CCOc1ccc(C(=O)C[N+]2(C)CCOCC2)cc1`, in that order: -6.59% (inactive) and 4.15%.
For `COC(=O)C(C)N=Cc1ccccc1` (centres undefined), in that order: -4.31% (inactive) and 0.46%.
Turning to `O=C(C1CC(=O)N(C2CCCCC2)C1)N1CCN(c2ccccc2)CC1` (centres undefined), the inhibition is 0.44% (inactive) (stronger effect = higher value) and 1.29% under setting [1].
In the case of `O=[N+]([O-])c1c(NCCO)cc(Sc2nc3ccccc3s2)c2nonc12`, the inhibition runs as follows: (stronger effect = higher value) 95.6% (inactive); under setting [1], 96%.
For the compound `O=C(NCc1ccc2c(c1)OCO2)c1cc([N+](=O)[O-])ccc1N1CCOCC1`, the inhibition was -1.78% (inactive) (stronger effect = higher value) and -2.18% under setting [1].
For the compound `COc1ccc(NC(=O)COc2ccc(C(=O)c3ccc(F)cc3)cc2)cc1S(N)(=O)=O`, the inhibition by setting is: (stronger effect = higher value) 7.84% (inactive); under setting [1], 10.7%.
As to `N#Cc1ccc(COC(=O)Cn2nnc(-c3ccccc3)n2)cc1`, the inhibition is, setting by setting: (stronger effect = higher value) 2.69% (inactive); under setting [1], 0.73%.
In the case of `O=C(COC(=O)Cc1ccccc1F)NNC(=O)c1ccc(Cl)cc1`, the inhibition by setting is: (stronger effect = higher value) -6.06% (inactive); under setting [1], 20.8%.
As to `CC(=O)Nc1ccc(NC(=O)CSc2nnnn2-c2ccccc2F)cc1`, the inhibition is, setting by setting: (stronger effect = higher value) -2.11% (inactive); under setting [1], -2.67%.
For `CC(C)c1nc(CNC(=O)CC2C(=O)NCCN2Cc2ccoc2)cs1` (centres undefined), in that order: -7.57% (inactive) and -8.36%.
For the compound `O=C(CC1SC(=Nc2ccccc2F)N(CCN2CCOCC2)C1=O)Nc1ccc(F)cc1F` (centres undefined), the inhibition was 3.51% (inactive) (stronger effect = higher value) and 2.75% under setting [1].
Regarding `CCc1ccc(-c2cc3c(=O)n(CC(=O)NCCCN4CCN(Cc5ccccc5)CC4)nc(C)n3n2)cc1`, the inhibition runs as follows: (stronger effect = higher value) 99.7% (inactive); under setting [1], 99.5%.
Take `CO/N=C(/CS(=O)(=O)c1ccc(Br)cc1)c1ccc(OC)cc1`: the inhibition (stronger effect = higher value) was -4.01% (inactive) and the inhibition under setting [1] is -5.94%.
